From PubChem BioAssay (NCATS) come the findings set out here.

Several values for one entry are separate records, joined by “and”; a condition that tells them apart may be missing. Equal values may be shown once. Inconclusive results are not listed. A number with no mark means an inactive call. Activity calls are given as the source filed them. The call rests on the fitted dose curve; in most records, active means well fitted activation curve with a large enough effect; inconclusive means small, poorly fitted or top-dose-only effect; inactive means no such curve, though single readings can be large or run the other way.
Potency means the concentration at half of the fitted maximal effect.

Cellular tumor antigen p53 (Homo sapiens), sequence (P04637 whole entry, looked up): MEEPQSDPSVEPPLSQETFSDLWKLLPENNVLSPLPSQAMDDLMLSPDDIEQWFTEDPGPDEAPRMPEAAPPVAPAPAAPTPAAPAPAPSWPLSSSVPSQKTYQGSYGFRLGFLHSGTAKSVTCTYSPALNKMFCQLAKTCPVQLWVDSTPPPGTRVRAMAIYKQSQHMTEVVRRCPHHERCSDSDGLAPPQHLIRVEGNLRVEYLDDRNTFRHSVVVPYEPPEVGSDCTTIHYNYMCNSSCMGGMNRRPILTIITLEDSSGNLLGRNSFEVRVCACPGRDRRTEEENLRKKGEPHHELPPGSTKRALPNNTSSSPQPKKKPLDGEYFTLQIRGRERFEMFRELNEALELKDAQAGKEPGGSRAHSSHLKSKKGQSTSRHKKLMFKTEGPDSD

The target in this assay is Cellular tumor antigen p53 (Homo sapiens) (UniProt P04637). In words: Primary qHTS for small molecule compounds that upregulate eGFP-tagged delta133p53alpha (in N-terminal) cells. (AID 2060322). Further: nearly all actives have a fitted effect of over 75% in size.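 On activation: cells pre-induced with doxycycline then dosed without doxycycline; series mostly up to about 56 µM; 0% = DMSO vehicle and 100% = reference activator.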 The note with it: NCI-H358 eGFP-delta133p53alpha fluorescence, 24 h; activation: active compounds read high. An excerpt:
Assay Development and Screening Technology
National Center for Advancing Translational Sciences (NCATS),
National Institute of Health (NIH), Rockville, Maryland
Cellular senescence (CS) is one of the hallmarks of aging and age-related diseases. Senescent cells are characterized by an irreversible growth arrest, an increase in senescence-associated beta-galactosidase (SA-beta-gal) activity and p16INK4a expression, an activation of the DNA damage response pathways, and the emergence of a senescence-associated secretory phenotype (SASP).
Delta133p53alpha, a human/primate-specific p53 protein isoform, delays or inhibits the induction of CS and SASP in various types of human cells, including progeria-derived fibroblasts, primary normal astrocytes, and CD8+ T lymphocytes. Induction of delta133p53alpha with small molecule compounds may provide therapeutic opportunities for inhibition of senescence/SASP-associated pathologies in progeria syndromes, astrocyte-mediated neuroprotection in neurodegenerative diseases, and possibly prevention and treatment of a wider range of senescence- and aging-associated diseases.
Here we report the development and validation of a cell-based quantitative high throughput screening (qHTS) assay in 1,536-well format. This qHTS assay uses the NCI-H358 cell line with doxycycline-inducible expression of enhanced green fluorescent protein (eGFP)-tagged delta133p53alpha, which allows efficient and highly quantitative measurement of the protein levels.
PROTOCOL TABLE (as described by Inglese J, Shamu CE and Guy RK. 2007)
SEQUENCE No. (e.g., 1, 2, 3, etc.); […] (e.g., Cells, Incubation, Reagent, etc.); VALUE; DESCRIPTION.
1; Cells; 4uL; 800 doxycycline treated cells / well in doxycycline-free media, 1536-well black, clear-bottom low base Aurora microplates.
2; Compounds; 23 nL; Kalypsis pin tool (Wako) equipped with 1536-well pin heads, 5-azacytidine positive control.
3; Incubation; 24 hr; 37C, 5% CO2; 95% relative humidity.
4; Aspiration; 1x; BioTek EL406 washer dispenser (Agilent).
5; Fixing; 3.5% paraformaldehyde, BioTek EL406 washer dispenser (Agilent).
6; Washing; 1x PBS; BioTek EL406 washer dispenser (Agilent).
7; Nuclei staining; 1:1000 dilution of Hoechst 33342 (Thermofisher), BioTek EL406 washer dispenser (Agilent).
8; Incubation; 20 min; in the dark at room temperature.
9; Washing; 2x, 1x PBS (ThermoFisher), BioTek EL406 washer dispenser (Agilent).
10; Reagent; 10 uL; 1x PBS per well, sealed with clear adhesive tape.
NOTES (numbers refer to sequence numbers above).
1. NCI-H358 cells expressing eGFP-tagged delta133p53alpha were grown in T75 culture flasks and treated with doxycycline for 24h, at 10 ng/ml for eGFP-D133p53a cells (N-terminal cell) and 100 ng/ml for D133p53a-eGFP cells (C-terminal cells). Cells were trypsinized, counted using a Counted 3 Automated Cell Counter (Thermo Fisher), and diluted to a concentration of 200,000 cells/ml. A Multidrop Combi Reagent Dispenser (ThermoFisher) was used to dispense 800 cells/well in […] of doxycycline-free media, into 1536-well black/clear bottom low base plates (AuroraMicroplates).
2. After plating cells, 23 nl of compound library, DMSO vehicle control or positive control (5-azacytidine) were transferred by Pin Tool (Wako). The plate map layout was the same for each plate: (column 1) non-doxycycline treated cells + DMSO vehicle control; (column 2) doxycycline treated cells + DMSO vehicle control baseline; (column 3) doxycycline treated cells + positive control 57.5 uM final concentration 5-azacytidine; (column 4) doxycycline treated cells + serial dilution of 5-azacytidine, 16-point 1:2 titration spanning 1.8 nM to […] final concentration; (columns 5-48) doxycycline treated cells + titration of library compounds.
3. Cells were incubated at 37 °C, 5 % CO2, 95% RH with breathable metal lid for 24h.
4-10. […] After two washes, 10 ul of 1X PBS (Thermo Fisher) was dispensed to each well. Clear adhesive plate seals (VWR) were applied and plates stored at 4 °C.
11. […]
(In qHTS, concentration-response curves come from the screen itself.)
With `CC(=O)O[C@@H]1C(=O)C(C)=C(CCC(C)CC(=O)O)[C@@]2(C)CCCC(C)(C)C12` (stereo not given in full), the activation is 0.893%. Same read-out and setting: the same measure for `COc1c(C)c2c(c(O)c1C/C=C(\C)CCC(=O)OCCN1CCOCC1)C(=O)OC2`: -10.7%; for `CC1(C)CC[C@]2(C(=O)O[C@@H]3O[C@H](CO)[C@@H](O)[C@H](O)[C@H]3O)CC[C@]3(C)C(=CCC4[C@@]5(C)CC[C@H](O[C@@H]6O[C@H](C(=O)O)[C@@H](O)[C@H](O)[C@H]6OC6OC(CO)C(O)C(O)C6O)C(C)(C)C5CC[C@]43C)[C@@H]2C1` (stereo not given in full): -5.36%. Consider `C=C1CCC2C(C)(C)CCC[C@]2(C)[C@H]1CC/C(C)=C/C(=O)O` (stereo not given in full), for which the activation is -3.82%. Regarding `COCC1OC(OC(C)(C)C2CCC3(C)C=C(C4CCC5C4(C)CC(O)C4OC(C(C)(C)OC6OC(CO)C(O)C(O)C6NC(C)=O)CCC45C)CCC3O2)C(NC(C)=O)C(O)C1O` (stereo not given), the activation is -16.8%. As to `CCC(=O)N1CCN(c2ccc(-n3c(=O)ccc4cnc5ccc(-c6cnc7ccccc7c6)cc5c43)cc2C(F)(F)F)CC1`, the activation is 41.3%. Take `C=C1CCN([C@H](C)[C@](O)(Cn2cncn2)c2ccc(F)cc2F)CC1`: the activation was -19.1%.

Take `CC(C[N+](C)(C)C)OC(N)=O` (stereo not given): the activation was -5.86% and -4.18% and -40.2%. On to `Cc1nc(Nc2n[nH]c3c2CN(C(=O)NC(CN(C)C)c2ccccc2)C3(C)C)c2sccc2n1` (stereo not given), for which the Potency is 10.7 µM (active). Turning to `CNc1nc(C)nc(N[C@H]2CCC[C@@H](C(=O)NCc3ccc(C#N)cc3C(F)(F)F)C2)n1`, the activation is 10%. On the same count and under the same terms, then `Cc1cc(C)c2c(N)c(C(=O)NCc3ccc(Cl)cc3)sc2n1`, with 13.4%; and `CC1(C)CC[C@]2(C(=O)O[C@@H]3O[C@H](CO[C@@H]4O[C@H](CO)[C@@H](O)[C@H](O)[C@H]4O)[C@@H](O)[C@H](O[C@@H]4O[C@H](CO)[C@@H](O)[C@H](O)[C@H]4O)[C@H]3O)CC[C@]3(C)C(=CCC4[C@@]5(C)CC[C@H](O[C@@H]6OC[C@@H](O)[C@H](O)[C@H]6O)[C@@](C)(C(=O)O)C5CC[C@]43C)[C@@H]2C1` (stereo not given in full), with 0%; and `COC(=O)C1=CO[C@@H](O[C@@H]2O[C@H](COC(=O)/C=C/c3cc(OC)c(O)c(OC)c3)[C@@H](O)[C@H](O)[C@H]2O)[C@@H]2C(CO)=CC[C@H]12`, with -16.8%. As to `COC(=O)C1=C(C)NC(C)=C(C(=O)OC)C1c1cccc(NC(=O)NCCCN2CCC(c3cccc(OC)c3)CC2)c1`, the Potency is 21.3 µM (active). For the compound `CC1=C(C)C(=O)C(C(CCCCCC(=O)O)c2ccccc2)=C(C)C1=O` (stereo not given), the activation is -10.7% and 34%.

Turning to `Oc1cc(O)cc(/C=C/c2ccc(O)c(O)c2)c1`, the activation was 11.9%. Consider `OCc1ccc(-c2ccc(-c3ccc(CO)s3)o2)s1`, for which the activation is 23.8% and 25%. Regarding `Cc1c(C(=O)NCCO)[n+](=O)c2ccccc2n1[O-]`, the activation was -11.7%. On the same count and under the same terms, then `COc1cc(/C=C(\C#N)C(=O)Nc2nnc(C(F)(F)F)s2)ccc1OCc1ccc(C(F)(F)F)cc1C(F)(F)F`, with -42%. As to `O=C(/C=C/c1ccccc1)O[C@@H]1[C@@H](CO)O[C@@](CO)(O[C@H]2O[C@H](CO)[C@@H](O)[C@H](O)[C@H]2O)[C@H]1O`, the activation was -26%. Turning to `O=C(O)Cn1cnnn1`, the activation was -6.21%.

Turning to `CCOC(=O)[C@H](CCc1ccccc1)N[C@H]1CS[C@H](c2cccs2)CN(CC(=O)O)C1=O`, the activation was -24.3% and -1.2%. Take `Nc1ccc(O)c(C(=O)O)c1`: the activation is -19.2%.

For `c1cc(-c2cnn3cc(-c4ccc(OCCN5CCCCC5)cc4)cnc23)ccn1`, the activation was 46.6%.

`COc1cc(C2Oc3c(OC)cc(CCCO)cc3C2CO)ccc1O` (stereo not given): the activation was -18.8%. Turning to `CC(C)(Cc1nc(-c2ccc(O)cn2)no1)C(=O)NC1=C(C(=O)O)CCCC1`, the activation is 2.86%.

Regarding `CC1=C(CO)C(=O)O[C@@H]([C@@H](C)[C@H]2CC[C@H]3[C@@H]4C[C@H]5O[C@]56[C@@H](O)C=CC(=O)[C@]6(C)[C@@H]4CC[C@]23C)C1`, the Potency is 3.85 µM (active). As to `COC(=O)[C@H](O)[C@H]1C(C)(C)[C@H](OC(=O)C(C)C)[C@@]2(O)C(=O)[C@]1(C)C1CC[C@]3(C)C(CC(=O)O[C@H]3c3ccoc3)[C@]13O[C@@H]32` (stereo not given in full), the activation was 6.11%. As for `CC(NC(=O)C(O)C(C)C)C(=O)NC1C(=O)N(C)CCc2ccccc21` (stereo not given), the activation was 2.39%. Same read-out and setting: then `Cn1cc(C(=O)OCC2CCN(CCNS(C)(=O)=O)CC2)c2ccccc21`, with -16.5%.

For the compound `CCOC(=O)C(C)(C)Oc1ccc(Cl)cc1`, the activation is 14.3% and -37.9% and -27.7%. For the compound `COc1ccc2nc3n[nH]c(C)c3c(NCCOCCO)c2c1`, the activation is 6.21%. As to `CC=CC(=O)N(CC)c1ccccc1C`, the activation is -8.73%. `CC[N+](CC)(CC)CC(=O)Nc1c(C)cccc1C`: the activation is -4.9%. The same measure, in the same setting: then `CC1(C(=O)O)CCCC2(C)C3CC4C5CC3(CCC12)CC45C` (stereo not given), with 17.9%.

`Cn1ccnc1`: the activation is -23.6%.

Turning to `COc1cc(Nc2ncc3c(n2)-c2ccc(Cl)cc2C(c2c(F)cccc2OC)=NC3)ccc1C(=O)O`, the activation is 85.9%.

Turning to `CCN(CC)CCNC(=O)c1cc(Br)c(N)cc1OC`, the activation was 13%. Regarding `CC(C(=O)O)C1CCC2(C)C3C(=O)C=C4C(CCC(=O)C4(C)C)C3(C)CCC12C` (stereo not given), the activation is -15.2%. On to `CC(=O)OC/C(=C/C(=O)O)CC[C@@H]1C(C=O)=CC[C@@H]2C(C)(C)CCC[C@@]12C`, for which the activation is -32.8%.
